This is an account of results in PubChem BioAssay AID630 (Emory University Molecular Libraries Screening Center, 2007).

Out of some 88,000 compounds screened, about 260 (0.3%) were called active. Only a selection was taken, and actives are over-represented in it overall. A number with no mark means an inactive call.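 The calls were made as follows: active = compounds that reduce the energy-transfer binding signal between the protein and its labelled peptide by more than half; inactive = the rest.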

Mothers against decapentaplegic homolog 3 (Homo sapiens), sequence (P84022 whole entry, looked up): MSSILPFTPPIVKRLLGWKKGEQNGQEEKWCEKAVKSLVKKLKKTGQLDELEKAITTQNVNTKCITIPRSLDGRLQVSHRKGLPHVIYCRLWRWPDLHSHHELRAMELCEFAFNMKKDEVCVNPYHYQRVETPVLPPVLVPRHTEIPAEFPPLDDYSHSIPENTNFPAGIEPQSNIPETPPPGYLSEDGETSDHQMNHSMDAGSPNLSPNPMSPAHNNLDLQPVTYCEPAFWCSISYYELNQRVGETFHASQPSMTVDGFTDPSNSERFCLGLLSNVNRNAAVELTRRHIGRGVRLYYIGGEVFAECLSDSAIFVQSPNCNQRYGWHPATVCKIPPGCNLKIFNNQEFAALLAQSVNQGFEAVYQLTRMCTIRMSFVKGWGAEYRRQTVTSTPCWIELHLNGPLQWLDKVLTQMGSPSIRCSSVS

The test addresses Mothers against decapentaplegic homolog 3 (Homo sapiens) (UniProt P84022). The test can be described thus: Smad3/FoxH1 peptide binding inhibitors, primary screen, biochemical, TR-FRET (AID 630).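 Also: 0% = Smad3 plus labelled peptide maximal FRET and 100% = peptide-only background.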 The settings on record: TR-FRET Smad3/Dy647-FoxH1 peptide binding, europium anti-His; at 25 µM; hits give high values. In general terms: In TR-FRET formats the signal depends on donor and acceptor labels being close together.
What is called inhibition is the drop in the measured response relative to a control, in per cent. `Cc1ccc(S(=O)(=O)O[C@H]2CN3CCC2CC3)cc1`: the inhibition is 67.3% (active).
The value for `CC[C@@](O)(C(=O)O)c1cc2n(c(=O)c1CO)Cc1cc3ccccc3nc1-2` was -1.51%; that for `C=C[C@@H]1CN2CC[C@H]1C[C@@H]2[C@H](O)c1ccnc2ccccc12` was -9.04%; that for `O=C1C[C@@H]2OCC=C3CN4CC[C@]56c7ccccc7N1[C@H]5[C@H]2[C@H]3C[C@H]46` (tested in a mixture with another compound) was -5.82%.
The figure for `c1cc2c(cc1CCNC1CCCCCC1)OCO2` is -10.4%.
